# Screening data: PubChem BioAssay, National Center for Advancing Translational Sciences (NCATS)
# Tau FP inhib: qHTS for Inhibitors of Tau Fibril Formation, Fluorescence Polarization; Microtubule-associated protein tau (Homo sapiens), P10636; K18 P301L tau heparin fibrillization, Alexa594 FP, 6 h; Potency, µM (titrated, usually from 57.7 µM), without a hit: at the highest dose activity, negative = inhibition, hits mostly inhibitors; 280,000 compounds, 0.39% hits; AID 1468, 2008; note: nearly all actives have a fitted effect of over 55% in size
# Target sequence (P10636 561-689 P618L limits assumed): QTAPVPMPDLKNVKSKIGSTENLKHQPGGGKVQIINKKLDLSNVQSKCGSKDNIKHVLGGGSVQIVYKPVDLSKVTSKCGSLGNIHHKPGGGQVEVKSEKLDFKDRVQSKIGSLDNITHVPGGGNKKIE
#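 Human tau K18 […] P301L fragment, 15 uM unlabeled plus 0.24 uM Alexa 594-labeled tau (final), with compound and 20 uM heparin in 100 mM sodium acetate pH 7; 6 hr at 37 C, then Alexa 594 FP read.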
# NPSR antagonist: qHTS Assay for Antagonists of the Neuropeptide S Receptor: cAMP Signal Transduction | Q6W5P4 | CHO-NPSR cells, cAMP TR-FRET, antagonist mode | Potency, µM (titrated, usually from 38.3 µM), without a hit: at the top dose activity change, negative = inhibition, actives largely listed as inhibitors | 220,000 compounds, 1% hits; note: nearly all actives have a fitted effect of over 50% in size
# Target sequence (Q6W5P4 whole entry, looked up): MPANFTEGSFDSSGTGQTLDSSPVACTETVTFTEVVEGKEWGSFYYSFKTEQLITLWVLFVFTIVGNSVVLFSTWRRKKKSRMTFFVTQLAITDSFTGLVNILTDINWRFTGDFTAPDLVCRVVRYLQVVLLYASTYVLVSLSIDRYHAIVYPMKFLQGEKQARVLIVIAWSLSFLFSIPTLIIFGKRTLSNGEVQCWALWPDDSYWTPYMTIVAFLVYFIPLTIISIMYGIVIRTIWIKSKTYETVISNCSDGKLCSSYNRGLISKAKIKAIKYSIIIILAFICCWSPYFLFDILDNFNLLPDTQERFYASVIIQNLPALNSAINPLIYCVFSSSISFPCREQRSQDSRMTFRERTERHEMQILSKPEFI
# Tau fluor cs: Counterscreen qHTS for Inhibitors of Tau Fibril Formation, Fluorescence Polarization. 280,000 compounds, 0.93% hits. AID 1463, 2008. Potency, µM (doses to about 57.7 µM), without a hit: at the highest dose activity change, negative = decrease. tau K18 P301L Alexa594 fluorescence, heparin fibrillization; note: nearly all actives have a fitted effect of over 55% in size
#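 Human K18 P301L tau (15 uM unlabeled plus 0.24 uM Alexa 594-labeled, final) in 100 mM sodium acetate pH 7 was mixed with compound and 20 uM heparin and incubated 6 hr at 37 C.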
# Luc counter: Counterscreen for Luciferase (Kinase-Glo TM) Inhibition | Potency, µM (top dose mostly 38.3 µM), inactives show at the highest dose activity change, negative = inhibition, usual class: inhibitors | Kinase-Glo luciferase, ATP luminescence, 8 min | Luciferin 4-monooxygenase (Photuris pensylvanica), Q27757 | AID 1379, 2008 | 200,000 compounds, 0.28% hits; note: nearly all actives have a fitted effect of over 60% in size
#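 Recombinant Kinase-Glo luciferase, 10 uM ATP (linear range), luciferin; imidazole pH 7.2 / KCl / MgCl2 / Tween / BSA buffer; 8 min RT; luminescence.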
# Tau ThT inhib: qHTS for Inhibitors of Tau Fibril Formation, Thioflavin T Binding; recombinant tau K18 P301L (four-repeat tau fragment), heparin-induced fibrillization, ThT fluorescence; Microtubule-associated protein tau (Homo sapiens), P10636; 270,000 compounds, 2.1% hits; Potency, µM (top dose mostly 57.4 µM), inactives show at the highest dose activity, negative = inhibition, usual class: inhibitors; note: nearly all actives have a fitted effect of over 55% in size
#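 Aggregation was driven by heparin (20 uM final) acting on recombinant tau […] bearing P301L in 100 mM sodium acetate pH 7; fibrils were detected with Thioflavin T.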
# * marks the source's active call; other numbers are inactive results; ? = inconclusive; nt = no result shown; [ ] = remark or other dose. Only some compounds are listed: those with a hit (about 3.3% of all), similar ones and a draw of the others. Calls come from the whole dose curve; as a rule, active = well fitted curve in the direction sought with a large enough effect; inconclusive = small, poorly fitted or top-dose-only effect, or another doubt; inactive = no such curve, though single readings can be large; an effect the other way counts as inactive or inconclusive. % is set by controls: 0 for no effect and ±100 for the full control effect; potency is the fitted concentration of half-maximal effect.
SMILES,Tau FP inhib,NPSR antagonist,Tau fluor cs,Luc counter,Tau ThT inhib
Cc1ccc(NC(=O)Cn2sc3nc(C)cc(C)c3c2=O)c(Cl)c1,?,-16%,-9%,nt,28µM*
NC(=Nc1ccc(N)cc1)C(N)=Nc1ccc(N)cc1,?,-25%,?,nt,8.9µM*
CCN(CC)P(=O)(Nc1ccc(C)cc1Br)c1ccc(N(C)C)cc1NC(=O)c1ccco1 (stereo not drawn),10%,10µM*,-22%,-3%,?
Cn1c(=O)c2[nH]c(N=Nc3ccc(N)cc3N)nc2n(C)c1=O,-9%,-56%,?,nt,14µM*
CCc1ccc(NC(=O)c2ccc3nc(N)sc3c2)cc1,25µM*,1%[46.1 µM],?,-5%,?
CCN(CC)c1cc(C)c2cc(NC(=O)c3ccc(F)cc3Cl)ccc2n1,8%,nt,?,nt,?
COC(=O)c1ccccc1N=Nc1c(N)n[nH]c1N,8%,35%,-13%,nt,?
COc1ccc(OC)c(/C=N/NC(=O)CSc2cc(C)nc3c(OC)cccc23)c1,-9%,54%,-9%,-3%,1%
Cc1cc(C(=O)Nc2ccc(C)c(S(=O)(=O)N3CCOCC3)c2)c(C)o1,-1%,-5%,3%,0%,2%
Cc1sc(NC(=O)c2oc3ccccc3c2C)c(C#N)c1C,1%,?,-7%,5%,-12%
Cc1nc(NC2CCCCC2)c2nc(-c3ccccc3)n(CCN3CCCC3)c2n1,-1%,nt,-6%,-1%,-6%
CCOC(=O)c1c(S(=O)(=O)N2CCCC(C(=O)NCc3cccc(OC)c3)C2)c(C)n(C)c1C (stereo not drawn),6%,nt,15%,nt,11%
COc1cc(/C=N/n2cc(-c3ccccc3)[nH]c2=S)cc(OC)c1O,12%,21%,?,nt,20µM*
Cc1ccc(/C=N/c2sc3c(c2C#N)CCC3)o1,3%,-7%[46.1 µM],-14%,11µM*,?
Oc1[nH]c2ccccc2c1N=NC(=S)N1CCOCC1,-11%,?,-18%,nt,8.9µM*
O=C(Nc1ccccc1)c1cnc(N2CCCCC2)c2ccccc12,-4%,nt,-19%,nt,-10%
O=C(O)c1cc(-c2ccc(Cl)s2)nc2ccccc12,5%,6.3µM*,-6%,3%,-6%
CC(=O)c1ccc(NS(=O)(=O)c2ccc3[nH]c4c(c3c2)CCCC4)cc1,-7%,nt,8.9µM*[quencher],nt,11%
CC(=O)Nc1ccc(NC(=O)CCCc2c[nH]c3ccccc23)cc1,9%,-16%,-8%,4%,?
CCC(C)C(=O)Nc1nc(C)c(-c2csc(Nc3cc(Cl)ccc3OC)n2)s1 (stereo not drawn),7%,-11%[46.1 µM],13µM*[quencher],-7%,?
CCOC(=O)c1c(NC(=O)c2ccco2)n(C2CCCCC2)c2nc3ccccc3nc12,?,-7%[46.1 µM],-29%,-3%,18µM*
O=C(Nc1cccc(S(=O)(=O)N2CCOCC2)c1)c1cn(-c2ccccc2)nc1-c1ccccc1,25µM*,-21%,?,5%,6%
O=C(O)c1cccc(NC2=C(N3CCOCC3)C(=O)c3ccccc3C2=O)c1,?,48%,?,nt,32µM*
Cc1cc(N)ccc1N1CCCC1,13µM*,-24%[46.1 µM],?,-9%,7.1µM*
CCOc1cc(C=C(C(=O)OC)C(=O)OC)ccc1OCc1ccc([N+](=O)[O-])cc1,17%,-21%[46.1 µM],-26%,1%,13µM*
CC(=O)Nc1cccc(C(=O)/C=C/c2ccco2)c1,?,-11%[46.1 µM],?,-4%,25µM*
CCN(CC)C(=O)c1ccc(Nc2nnc(C)c3ccccc23)cc1,-6%,-10%[46.1 µM],-10%,11µM*,-18%
COC(=S)Nc1cccc(C(F)(F)F)c1,2%,-14%,-10%,nt,-7%
